Whole data set: some 1,900 compounds, median “excess over highest single agent (ExcessHSA) synergy score, 6x6 matrix” near -83, cut for the lowest 2% near -370. Only a selection was taken, and the lowest values are over-represented in it overall.

This assay has as its system NCI-H446. Description: excess over highest single agent (ExcessHSA) synergy score, 6x6 matrix; higher = less synergy (more negative = stronger synergy). The note with it: 72 h; CellTiter-Glo viability. In general terms: In ATP-based viability assays light output follows the ATP content of the culture.
On to `O=C1NC(=O)/C(=C/c2ccc3nccc(-c4ccncc4)c3c2)S1` + Cc1sc2c(c1C)C(c1ccc(Cl)cc1)=N[C@@H](CC(=O)OC(C)(C)C)c1nnc(C)n1-2 [NCGC00250412-19], for which the “excess over highest single agent” value was -177.

As for `CCCNC(=O)[C@H]1O[C@@H]1C(=O)N[C@H](C(=O)N1CCC[C@H]1C(=O)OC)[C@@H](C)CC` + Cc1sc2c(c1C)C(c1ccc(Cl)cc1)=N[C@@H](CC(=O)OC(C)(C)C)c1nnc(C)n1-2 [NCGC00250412-19], the “excess over highest single agent” value is -117.

Turning to `CN(C)c1ccc(C2Nc3ccc4ccccc4c3C3=C2C(=O)CC(C)(C)C3)cc1Br` (stereo unspecified) + Cc1sc2c(c1C)C(c1ccc(Cl)cc1)=N[C@@H](CC(=O)OC(C)(C)C)c1nnc(C)n1-2 [NCGC00250412-19], the “excess over highest single agent” value was -30.1.

For `O=c1cc(N2CCOCC2)oc2c(-c3ccccc3)cccc12` + Cc1sc2c(c1C)C(c1ccc(Cl)cc1)=N[C@@H](CC(=O)OC(C)(C)C)c1nnc(C)n1-2 [NCGC00250412-19], the “excess over highest single agent” value was 83.7.

For `O=c1cc(N2CCOCC2)oc2c(-c3cccc4c3sc3ccccc34)cccc12` + Cc1sc2c(c1C)C(c1ccc(Cl)cc1)=N[C@@H](CC(=O)OC(C)(C)C)c1nnc(C)n1-2 [NCGC00250412-19], the “excess over highest single agent” value was -318.

Regarding `CCN1CCN(CC(=O)Nc2ccc(-c3cccc4c(=O)cc(N5CCOCC5)oc34)c3sc4ccccc4c23)CC1` + Cc1sc2c(c1C)C(c1ccc(Cl)cc1)=N[C@@H](CC(=O)OC(C)(C)C)c1nnc(C)n1-2 [NCGC00250412-19], the “excess over highest single agent” value was -383.

Regarding `CN(C)CC(=O)N1CCC(c2ccc(NC(=O)c3ncc(C#N)[nH]3)c(C3=CCCCC3)c2)CC1` + Cc1sc2c(c1C)C(c1ccc(Cl)cc1)=N[C@@H](CC(=O)OC(C)(C)C)c1nnc(C)n1-2 [NCGC00250412-19], the “excess over highest single agent” value came to 53.2.

In the case of `CC1CCN(c2cc(N3CCN(C)CC3)ccc2NC(=O)c2cc(C#N)c[nH]2)CC1` + Cc1sc2c(c1C)C(c1ccc(Cl)cc1)=N[C@@H](CC(=O)OC(C)(C)C)c1nnc(C)n1-2 [NCGC00250412-19], the “excess over highest single agent” value amounted to 106.

On to `COc1ccc(Nc2nccc(NCCO)n2)cc1` + Cc1sc2c(c1C)C(c1ccc(Cl)cc1)=N[C@@H](CC(=O)OC(C)(C)C)c1nnc(C)n1-2 [NCGC00250412-19], for which the “excess over highest single agent” value is 81.9.

Take `CN(C)c1ccc2cc(C(=O)N[C@@H](CCCN=C(N)CCl)C(=O)NCc3ccccc3)ccc2c1` + Cc1sc2c(c1C)C(c1ccc(Cl)cc1)=N[C@@H](CC(=O)OC(C)(C)C)c1nnc(C)n1-2 [NCGC00250412-19]: the “excess over highest single agent” value is -202.

`NS(=O)(=O)c1ccc(Nc2nc(OCC3CCCCC3)c3[nH]cnc3n2)cc1` + Cc1sc2c(c1C)C(c1ccc(Cl)cc1)=N[C@@H](CC(=O)OC(C)(C)C)c1nnc(C)n1-2 [NCGC00250412-19]: the “excess over highest single agent” value is -148.

(Values after the supplement of paper PMC10077471.)
